Data reported in PubChem BioAssay AID720591 (Broad Institute, 2013).
Out of some 1,200 compounds screened, about 60 (5%) were called active. Roughly 1% stayed inconclusive and do not appear here.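 How the source made its calls: active means Decreasing signal and fitted IC50 at most twice the top valid tested dose; inconclusive means Bad fit or a level curve showing 30 to 70% inhibition; inactive means the rest.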 Only a sample is shown. Entries with a potency or affinity are not part of this list.

The molecules below were run against NAD-dependent protein deacylase sirtuin-5, mitochondrial (Homo sapiens) (UniProt Q9NXA8) (assay: SIRT5 desuccinylase inhibitors, dose response, biochemical, fluorescence imaging, cherry-pick, set 5 (AID 720591)). Settings: Purified SirT5, succinyl-peptide AMC, trypsin-coupled fluorescence; series mostly up to 15 µM.
NAD-dependent protein deacylase sirtuin-5, mitochondrial (Homo sapiens), sequence (Q9NXA8 whole entry, looked up): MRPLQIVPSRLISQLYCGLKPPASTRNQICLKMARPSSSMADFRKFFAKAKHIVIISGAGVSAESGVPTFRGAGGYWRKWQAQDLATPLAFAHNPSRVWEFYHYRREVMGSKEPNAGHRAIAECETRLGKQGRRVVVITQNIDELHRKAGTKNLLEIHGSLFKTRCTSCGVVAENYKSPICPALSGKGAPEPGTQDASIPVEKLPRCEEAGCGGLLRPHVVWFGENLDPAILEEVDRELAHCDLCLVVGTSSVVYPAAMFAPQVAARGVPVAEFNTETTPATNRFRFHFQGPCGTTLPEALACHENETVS

outcome, inactive:
Cc1ccc(NC(=O)COCC(=O)Nc2ccc(F)cc2)cc1
Cc1cccc(OC(=O)Nc2ccc(C(=O)O)c(O)c2)c1
O=C(Nc1ccccc1C(=O)O)c1cc(S(=O)(=O)Nc2ccccc2)ccc1Cl
Cc1cc(NC(=O)CCC(=O)N(CCc2ccccc2)C(C(=O)NC2CCCC2)c2ccco2)no1 (centres undefined)
COc1ccc(CCNS(=O)(=O)c2cc3c4c(c2)CC(=O)N4CCC3)cc1
Nc1cccc(-c2csc(-n3ncc(C(=O)O)c3C(F)(F)F)n2)c1
O=C(O)c1ccc2c(c1)ncn2C1CCCC1
Cc1ccnc(NC(=O)CCC(=O)N(Cc2ccco2)C(C(=O)NC(C)C)c2ccc(F)cc2)c1 (centres undefined)
NNC(=O)Cn1c(-c2ccccc2)cc2ccccc21
CC(C)(C)OC(=O)N(CCc1ccccc1)Cc1ccc(OCc2cccc(NC(=O)C3CC3)c2)cc1
COc1ccc(CCNC(=O)[C@H](C)NC(=O)N2CCn3c2nc2ccccc23)cc1OC
Cc1ccccc1CN1CCN(Cc2ccc3cccc(F)c3n2)CC1CCO (centres undefined)
CNCc1cc(Br)c(OCC(=O)Nc2ccccc2OC)c(OC)c1
COc1cccc(NC(=O)c2ccccc2)c1
COc1ccc(CC(=O)Nc2ccc(C(=O)NCC(C)C)cc2)cc1
Cc1cc2nc(CSc3ccccc3)cc(=O)n2[nH]1
CCCCCCCCN1[C@@H](CC(=O)O)c2cc(C(F)(F)F)ccc2S1(=O)=O
Cc1c(Cc2ccc3c(c2)OCO3)sc(NC(=O)c2ccccc2)c1C(N)=O
Clc1ccc2nc(CSc3ccccc3)cn2c1
Cc1cccc2nc(CSc3ccc(Cl)cc3)cn12
Cc1cccc(N(C(=O)c2snc(C(N)=O)c2N)C(C(=O)NCC2CCCO2)c2ccc3ncccc3c2)c1 (centres undefined)
O=S(=O)(NCc1ccc2c(c1)OCO2)c1ccccc1F
Cc1cccc(Cl)c1NC(=O)NCCCN1CCCCC1C (centres undefined)
CCN(CC)c1ccc(S(=O)(=O)N2CCOCC2)cc1NC(=O)Nc1ccccc1
Cc1ccc(S(=O)(=O)N2CCOCC2)cc1NC(=O)CSc1nnc2n1CCCCC2
CCOC(=O)C(N)CSC1CC(=O)N(c2ccc(OCC)cc2)C1=O (centres undefined)
CCOc1ccc(CN2CCN(C(=O)c3cccc(F)c3)CC2)cc1
Cc1cccc(N2CCN(C(=O)c3ccc4nc[nH]c4c3)CC2)c1C
CCc1nnc(NC(=O)CCC(=O)N2CCN(c3cc(C)ccc3C)CC2)s1
COc1cc(C(C)=O)ccc1OC(=O)CN1C(=O)c2ccccc2C1=O
CC1(C(=O)NS(=O)(=O)c2ccccc2Cl)CCN1C(=O)Cc1cccc2ccccc12 (centres undefined)
Cc1c(C(=O)c2ccc(N(C)C)cc2)c2ccccn2c1CCC#N
CCc1nonc1NC(=O)c1oc2ccc(Cl)cc2c1C
COc1ccc2c(c1)C(=O)O[C@@H](c1ccccc1)C[C@@H](O)C(=O)CC2
COc1ccc(OC)c(NC(=O)CSc2nnc(CNC(=O)c3cccs3)o2)c1
CCOc1ccc(OCC)c(NC(=O)C2CCCN(C(=O)c3ccc(Cl)cc3)C2)c1 (centres undefined)
COc1ccc(C(=O)OC(C)C(=O)NCC2CCCCC2)cc1S(=O)(=O)N1CCOCC1 (centres undefined)
CCC(=O)Nc1cccc(-c2cc3ccccc3oc2=O)c1
COc1cc2cc(C#N)c(SCC(=O)Nc3cc(C)on3)nc2cc1OC
Cc1ccc(CNC(=O)CCCCCNC(=O)N2CCn3c2nc2ccccc23)cc1
O=C(NC1CCCCC1)c1ccc(S(=O)(=O)c2ccccc2)cc1
CCOC(=O)C1CCN(C(=O)Cn2cc(C(=O)OC)c3ccccc32)CC1
COc1ccc(NC(=O)CN2CCN(c3ccccn3)CC2)cc1Cl
C=C(C)COc1ccc(-c2ncncc2-c2ccc(OC)cc2)c(O)c1
COc1ccc(-c2csc3nc(C(C)C)oc(=O)c23)cc1OC
Cn1cc(C(=O)NCCc2ccccc2)c(=O)c2cc(S(=O)(=O)N3CCOCC3)ccc21
CC(C)c1ccccc1NC(=O)c1cnccn1
O=C(c1ccccc1)c1coc2ccc(O)c(Cl)c12
CC(C)(C)C(=O)Oc1cccc(Nc2ncnc3ccccc23)c1
Nc1nc(-c2ccc(C(=O)O)cc2)cs1
O=C(O)CCC(=O)Nc1ccc(-c2nc3ccc(C(=O)c4ccccc4)cc3[nH]2)cc1
Cc1ccc(S(=O)(=O)NCC(=O)OCC(=O)NCc2ccc(F)cc2)cc1
Cc1nnc(SCC(=O)Nc2ncc3c(n2)CC(c2ccccc2)CC3=O)s1 (centres undefined)
Cc1ccc(S(=O)(=O)Nc2ccc(N(C)C)cc2)cc1
COc1ccc(N2CC(NC(=O)N3CCc4ccccc43)CC2=O)cc1OC (centres undefined)
CN(C)CCOC(=O)NCC12CC3CC(CC(C3)C1)C2
C[C@@H]1CN([C@@H](C)CO)C(=O)CCCn2nncc2CO[C@H]1CN(C)C(=O)C1CCCCC1
CCCCCCN1C[C@@H](O)[C@H](n2cc(COC(=O)c3ccccc3)nn2)C[C@@H]1c1ccc(C)cc1
C[C@H]1COc2cc(NCCO)ccc2S(=O)(=O)N1
Cc1ccc(S(=O)(=O)N2C[C@@H]3CCCC[C@@H]3[C@@H](C)[C@H]2c2cn(Cc3ccccc3)c3ncccc23)cc1
CCOc1ccccc1NC(=O)CN1c2cccc3cccc(c23)S1(=O)=O
Nn1c(C2CCC2)nc2cc(Cl)ccc2c1=O
CCC(C)C(CO)NCCCn1cnc2c(SC)ncnc21 (centres undefined)
Cc1nc(NC(=O)c2cc3ccccc3o2)sc1C
Cc1csc(NC(=O)c2cc3ccccc3o2)n1
Cc1ccc(OCCNC(=O)C2CCCCC2)cc1
Cc1cc(C)c2c(CN3CCOCC3)cc(=O)oc2c1
COc1ccc(CNC(=O)CCn2ccc3cc(S(=O)(=O)N4CCCC4)ccc32)cc1
COc1ccc(CN(C(=O)c2ccco2)c2ccccc2)cc1
COc1ccc(CN(C(=O)c2ccco2)c2ccc(C)cc2)cc1OC
CN1C(=O)[C@H]2[C@@H](C3CC3)N3C(=O)CN(CCO)C(=O)[C@@]3(Cc3ccccc3)[C@H]2C1=O
CCOc1ccc(-c2noc(CCCC(=O)NC3CCCC3)n2)cc1OC
CCCCCNC(=O)C(c1cc2ccccc2o1)n1c(=O)c(-c2ccccc2)nc2ccccc21 (centres undefined)
COc1ccc(CCNC(=O)COC(=O)CCC(=O)c2ccc(F)cc2)cc1OC
CCCCCCNC(=O)c1ccc(Br)o1
COc1cc(C(=O)NCC2(N(C)C)CCCCC2)ccc1OCc1ccccc1
Cn1c(NCCCO)nc2c1c(=O)n(Cc1ccccc1F)c(=O)n2C
CC(=O)c1cc(-c2ccc(F)cc2)n(CCC(=O)NC(C)(C)C)c1C
COC(CNC(=O)CC1C(=O)N(Cc2ccccc2)C(C)c2nc3ccccc3n21)OC (centres undefined)
CCCCNC(=O)C[C@@H]1C[C@@]2(C(=O)OC)CC(C)(C)CC=C2N(Cc2ccco2)C1=O
Cc1ccc(S(=O)(=O)N2C[C@@H](C)[C@]3(C2)[C@H](O)[C@H](OC(=O)NCc2ccco2)C[C@H]2C(=O)N(c4ccccc4)C(=O)[C@H]23)cc1
OC[C@@H]1CN(Cc2cccs2)C[C@H](n2cnc3c(Nc4ccccc4)ncnc32)O1
CCc1cc2c(=O)c(-c3nc4ccccc4n3C)coc2c(CN2CCCCC2)c1O
Cc1ccc(NC(=O)c2ccc3c(c2)CCN3S(C)(=O)=O)cc1
Cc1cc(C)cc(N(C(=O)CCC(=O)Nc2cc(C)on2)C(C(=O)NC2CCCC2)c2ccco2)c1 (centres undefined)
COc1ccc(CC(=O)NCC2CCCN(Cc3ccc(OC(F)(F)F)cc3)C2)cc1 (centres undefined)
CCOC(=O)C(Cc1ccc(NC(C)=O)cc1)N1C(=O)c2ccccc2C1=O (centres undefined)
O=C(OCC(=O)N1CCCC1)c1cc(Br)ccc1Cl
Oc1ccc(-c2n[nH]c(C(F)(F)F)c2-c2ccccc2)c(O)c1
COc1ccccc1-c1cc(C(=O)NC(C)C)no1
CC1c2nc3ccccc3n2C(CC(=O)NC2CC2)C(=O)N1Cc1ccccc1 (centres undefined)
Cc1ccc(Cn2c(N3CCN(C)CC3)nc3c2c(=O)[nH]c(=O)n3C)cc1
Cn1c(=O)[nH]c(=O)c2c1nc(N1CCNCC1)n2Cc1ccccc1
Oc1ccc(-c2nccc(-c3ccc(Cl)cc3Cl)n2)cc1
Cc1ccc(-c2nc3c(Cl)cc(C(F)(F)F)cn3c2Cc2cccc(F)c2)cc1
CC(=O)c1cccc(NC(=O)CCS(=O)(=O)c2ccc(Br)s2)c1
O=C(Nc1ccc2c(c1)OCCO2)C(c1ccnc2ccccc12)N1CCN(c2ccc(F)cc2)CC1 (centres undefined)
C=CC[C@H](CC(=O)N(CCO)Cc1ccccc1)C(=O)N[C@@H](COC(=O)[C@H](CC=C)CC(=O)OC(C)(C)C)Cc1c[nH]c2ccccc12
CSc1nc(N)nc2c1ncn2CC(=O)NCC1CCCO1 (centres undefined)
O=C(NCc1ccc(F)cc1)C1CC(=O)N(C2CCCCC2)C1 (centres undefined)
Cc1cc(C)c(NC(=O)CN(C)C(=O)CNC(=O)c2cccs2)c(C)c1
O=C(Nc1ccccc1Cl)c1cccs1
COc1ccccc1CCNS(=O)(=O)c1cc2c3c(c1)C(C)C(=O)N3CCC2 (centres undefined)
COc1ccc(Nc2oc(-c3ccco3)nc2S(=O)(=O)c2ccc(F)cc2)cc1
